Screening results from PubChem.
Rows were chosen to be rich in hits. Some 19% of all compounds tested hit in one or more screens of this group.
DT40 TDP1 no CPT: qHTS for Inhibitors of human tyrosyl-DNA phosphodiesterase 1 (TDP1): qHTS in cells in absence of CPT; Potency, µM (titrated, usually from 46.2 µM), for inactives: top-dose activity change, negative = growth inhibition, most hits filed as inhibitors; 15% of 420,000 active; AID 686978, 2013; DT40 Tdp1-/- hTDP1 cells, no CPT, ATP luminescence, 48 h; also: potency is read from the fitted curve at half-maximal effect; nearly all actives have a fitted effect of over 55% in size
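Cells were dispensed at 400 per well, compounds added by pin tool, plates incubated ≥48 hr at 37 °C, then CellTiter-Glo added for 30 min at room temperature before luminescence reading. Line: DT40 Tdp1-/- complemented with hTDP1; camptothecin omitted.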
IL-1B inflam inh: inhibitors of inflammasome signaling (IL-1 beta secretion); THP-1 LPS/ATP IL-1B secretion, AlphaLISA, 16 h; hits give low values; activity change, % at 57.5 µM; 4.7% of 360,000 active; in the data active = activity change below about -50%; inconclusive = mostly about -30% to -49%
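Secreted IL-1B measured by AlphaLISA bead assay after 16 h compound exposure of THP-1 cells; compounds (final up to 57.5 uM) added 1 h before LPS (250 ng/mL) and ATP (1.25 mM) stimulation; lower signal means less secretion.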
HT1080-NT tox: kills 2HG-producing HT-1080-NT fibrosarcoma cells; HT-1080-NT fibrosarcoma viability, CellTiter-Glo ATP luminescence, 48 h; Potency, µM (highest dose often 46.1 µM), for the others: at the top dose activity, negative = less viability, hits mostly cytotoxic; 1.6% of 360,000 active;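 also: NT is the 2HG producing partner of a matched IDH1 knockdown line; potency is read from the fitted curve at half-maximal effect; 0% = DMSO-treated cells and -100% = media-only wells without cells; nearly all actives have a fitted effect of over 55% in size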
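Toxicity toward the 2HG-producing NT line was scored as %Activity, normalised to DMSO and no-cell wells, from CellTiter-Glo luminescence after 48 hours' treatment.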
HT1080 IDH1KD tx: toxicity to HT-1080 IDH1 knockdown cells (counter line). HT-1080 IDH1 knockdown viability, ATP luminescence, 48 h. Potency, µM (doses to about 46.1 µM), for the others: at the highest dose activity, negative = toxicity, most hits filed as cytotoxic. 2% of 360,000 active;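 also: potency is read from the fitted curve at half-maximal effect; 0% = DMSO wells and -100% = cell-free medium wells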
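In this qHTS, HT-1080 cells depleted of IDH1 are exposed for 48 h at 37 °C to compound titrations. Toxicity is scored from CellTiter-Glo luminescence, with DMSO as full viability and medium alone as none.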
uPA generation: cell surface uPA generation inhibition | cell surface uPA generation assay, qHTS | Potency, µM (titrated, usually from 38.3 µM), for the others: at the top dose activity change, negative = inhibition, usual class: inhibitors | 0.31% of 330,000 active; active = well fitted inhibition curve with a large enough effect; inconclusive = small, poorly fitted or top-dose-only effect; inactive = no such curve, though single readings can be large or run the other way; tested in mouse RAW 264.7 cells; also: potency is read from the fitted curve at half-maximal effect; nearly all actives have a fitted effect of over 55% in size
TDP1 cell CPT: growth inhibition of DT40 Tdp1-/-;hTDP1 cells with camptothecin (screen for TDP1 inhibitors) | chicken DT40 Tdp1-/-;hTDP1 cells + 20 nM CPT, ATP luminescence, 48 h | Potency, µM (doses to about 46.2 µM), inactives show at the top dose activity change, negative = growth inhibition, actives largely listed as inhibitors | 12% of 420,000 active | AID 686979; also: potency is read from the fitted curve at half-maximal effect; nearly all actives have a fitted effect of over 55% in size
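Chicken DT40 Tdp1-/- cells complemented with human TDP1, 400 cells/well, exposed to compounds plus 20 nM camptothecin for at least 48 h at 37 C; viability read as ATP content by CellTiter-Glo luminescence.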
* = called active by the depositor; ? = inconclusive; / = not tested or not shown; [ ] = remark or other dose. Unless noted, calls follow the shape of the dose curve; as a rule, active = well fitted curve in the direction sought with a large enough effect; inconclusive = small, poorly fitted or top-dose-only effect, or another doubt; inactive = no such curve, though single readings can be large; an effect the other way counts as inactive or inconclusive. Unless noted, % is scaled to controls: 0 for no effect and ±100 for the full control effect.

SMILES	DT40 TDP1 no CPT	IL-1B inflam inh	HT1080-NT tox	HT1080 IDH1KD tx	uPA generation	TDP1 cell CPT
Cc1ccc(OCC(O)CN2CCOCC2)c(C)c1 (stereo not given)	-16%	7	0%	2%	-1%	-11%
COc1ccccc1CNC(=O)Cn1cc([N+](=O)[O-])ccc1=O	-3%	-9	5%	13%	5%	-6%
CCOC(=O)N1CCC(NC(=O)c2ccc3c(c2)N(Cc2cc(C)ccc2C)C(=O)c2ccccc2S3(=O)=O)CC1	12µM*	/	/	/	/	?
N#CCC(=O)N/N=C/c1ccc(Cl)cc1	0%	-5	-11%	0%	1%	?
COc1c(Cl)cc(Cl)cc1C(=O)Nc1ccc(CN2CCCCC2)cc1	16µM*	-20	-21%	0%	-15%	?
CN(C)c1ccc(/C=C/c2ccnc3ccccc23)c(F)c1	13µM*	/	/	/	/	?
O=C(Cn1ccnc1[N+](=O)[O-])NCCO	-8%	/	/	/	/	3%
CC1CCCCN1S(=O)(=O)c1ccc(C(=O)Nc2nnc(-c3ccco3)o2)cc1 (stereo not given)	26µM*	10	-21%	-25%	-6%	15µM*
COc1ccccc1C(O)c1ncc(-c2cccc3ccccc23)[nH]1 (stereo not given)	?	-18	-17%	-6%	/	?
CC1CCC2(CC1)NC(=O)N(CC(=O)c1cn(CCC#N)c3ccccc13)C2=O (stereo not given)	3%	-25	0%	-1%	6%	-11%
Brc1ccc2c(c1)-c1ccccc1C1=NCCN12	0.82µM*	-104*	23µM*	16µM*	/	1.5µM*
CCCCNC(=O)C1(C)CCCCN1Cc1ccc2ccccc2c1 (stereo not given)	?	0	-29%	?	/	23µM*
Cc1ccnc(NC(=O)C2CCN(S(=O)(=O)c3cccc4nonc34)CC2)c1	-29%	-51*	12%	5%	0%	-2%
CC(C)C[C@H]1CN(CCCC[C@@H]2CNC(=O)C(=O)N2Cc2ccccc2)C(=O)C(=O)N1CCc1ccc(O)cc1	1%	-9	25%	16%	/	2%
O=C1OC(c2ccccc2)(N(Nc2ccccc2)c2ccccc2)c2ccccc21 (stereo not given)	23µM*	-3	?	-25%	/	?
C[C@H]1CC[C@@]2(O[C@H](CCO)C[C@H](O)[C@H]2O)O1	1%	20	9%	7%	1%	11%
CCNc1ncc2nc(-c3ccc(OC)cc3)c(=O)n(Cc3cccs3)c2n1	-24%	/	/	/	/	?
S=C(NCCc1ccccc1)N/N=C/c1ccccc1Cl	?	11	0%	-21%	8%	?
Cc1cc(=O)[nH]c(/N=C(\N)Nc2ccc(SC(F)F)cc2)n1	?	-14	8%	9%	0%	?
O=C(CCn1c(=O)[nH]c2ccsc2c1=O)N1CCN(c2ccc([N+](=O)[O-])cc2)CC1	?	-21	0%	-13%	-2%	16µM*
COc1ccccc1CCNC(=O)C(=O)NCC(c1cccnc1)N1CCN(c2ccccc2)CC1 (stereo not given)	12µM*	/	/	/	/	12µM*
COc1ccc2cc(CN(Cc3cccs3)Cc3nnnn3Cc3ccccc3)c(=O)[nH]c2c1	?	-1	-1%	1%	-2%	?
Nc1ccc(C(=O)C(=O)c2ccccc2)cc1	16%	-18	-7%	15%	3%	3%
CCOc1ccccc1N(CC(=O)NC1CCCCC1)C(=O)c1nsc(Cl)c1Cl	26µM*	-11	-3%	-1%	8%	-24%
COCc1cc(C)nc(OCC(=O)N/N=C/c2ccc(C)cc2)c1C#N	9.2µM*	0	-26%	?	-23%	12µM*
SMILES	DT40 TDP1 no CPT	IL-1B inflam inh	HT1080-NT tox	HT1080 IDH1KD tx	uPA generation	TDP1 cell CPT
O=C(CSc1nc2cc(S(=O)(=O)N3CCOCC3)ccc2o1)Nc1c(F)cccc1F	21µM*	0	-2%	-3%	-8%	21µM*
Cc1c(Cl)cccc1NC(=O)c1ccc2c(c1)nnn2C1CCCC1	2.6µM*	/	/	/	/	2.6µM*
CO[C@@H]1CN(C)C(=O)c2cc(NC(=O)NC3CCCCC3)ccc2OC[C@@H](C)N(CC2CCOCC2)C[C@@H]1C	?	0	15%	22%	/	?
O=C(COC(=O)C1CC(=O)N(Cc2ccco2)C1)Nc1nc(-c2ccc(F)cc2)cs1 (stereo not given)	-6%	9	2%	0%	3%	?
NCCNS(=O)(=O)c1cccc2cnccc12	18µM*	/	/	/	/	27µM*
COC(=O)N1CCC2(CCCN(c3ccccn3)C2)CC1	-16%	/	/	/	/	-10%
Cc1ccc2c(c1)/C(=C/c1ccccc1)C(=O)N2	?	-82*	-26%	?	-5%	-12%
CCN(CC)C(=O)CSc1ncnc2c(-c3cccs3)nsc12	?	-60*	-18%	-11%	0%	-14%
Cc1[nH]c2ccccc2c(=O)c1CN1CCCCC1	-11%	0	0%	-7%	2%	-13%
Cc1cc(C)cc(-n2ncc3c2CCCC3NC(=O)CN2CCCCC2=O)c1 (stereo not given)	2%	3	4%	1%	15%	-1%
COc1cccc(-c2csc(N3CCN(CC(=O)NNC(=O)c4ccc(Cl)cc4)CC3)n2)c1	?	0	?	11µM*	-13%	?
C=CCN(C(=O)c1csnn1)C(C(=O)NC1CCCC1)c1ccc(F)cc1 (stereo not given)	-18%	1	9%	12%	-4%	4%
